Screening results: PubChem BioAssay, several laboratories
sEH inh – inhibitors of human soluble epoxide hydrolase | recombinant human sEH enzymatic activity assay | 91,000 compounds, 0.34% hits | inhibition, % at 2 µM; in the data active means inhibition above about 80%
Measles CPE – protection of cells from measles virus; 140,000 compounds, 1.5% hits; protection (pct of control), % at 4 µM; Measles virus-infected cells, CPE protection, absorbance; in the data active means protection mostly above about 24%, no sharp cut-off; inactive means mostly below about 26%
sEH activator – soluble epoxide hydrolase (human) activation; P34913; 91,000 compounds, 0.04% hits; purified human sEH enzymatic activity, activator screen; AID 717; activation, % at 2 µM; in the data active means activation above about 37%
PTPN22 act – LYP (human) phosphatase activation; activation, % at 2 µM; recombinant LYP, DiFMUP fluorescence; 0 = plate median, 100 = signal doubled; 96,000 compounds, 0.11% hits; Q9Y2R2; AID 697;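 active means activation at 2 µM above a set limit, the mean plus 5 SD, cut at about 37% in these data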
Target sequence (Q9Y2R2 whole entry, looked up): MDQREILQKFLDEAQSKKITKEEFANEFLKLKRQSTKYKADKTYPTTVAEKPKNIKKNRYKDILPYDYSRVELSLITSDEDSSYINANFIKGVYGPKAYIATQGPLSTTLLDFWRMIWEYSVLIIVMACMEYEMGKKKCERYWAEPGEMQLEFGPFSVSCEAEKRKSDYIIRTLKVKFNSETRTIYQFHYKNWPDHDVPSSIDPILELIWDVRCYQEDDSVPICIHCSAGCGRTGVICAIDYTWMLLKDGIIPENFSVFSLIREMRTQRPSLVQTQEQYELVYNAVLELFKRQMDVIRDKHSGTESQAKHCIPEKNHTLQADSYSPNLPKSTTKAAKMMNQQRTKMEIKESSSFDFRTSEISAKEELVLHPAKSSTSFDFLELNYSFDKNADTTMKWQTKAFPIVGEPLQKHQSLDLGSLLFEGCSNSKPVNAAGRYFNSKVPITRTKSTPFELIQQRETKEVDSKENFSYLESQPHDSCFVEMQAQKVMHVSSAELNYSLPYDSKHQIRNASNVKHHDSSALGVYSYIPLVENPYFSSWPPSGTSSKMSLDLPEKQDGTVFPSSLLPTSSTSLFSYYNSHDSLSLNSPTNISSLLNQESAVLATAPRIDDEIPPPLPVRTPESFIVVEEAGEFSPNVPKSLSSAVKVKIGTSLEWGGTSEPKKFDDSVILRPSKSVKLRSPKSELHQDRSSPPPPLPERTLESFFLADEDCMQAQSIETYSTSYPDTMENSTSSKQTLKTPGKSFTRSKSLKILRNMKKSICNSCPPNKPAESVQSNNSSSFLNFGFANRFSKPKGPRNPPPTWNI
LYP inh 2 – LYP (human) phosphatase inhibition; Q9Y2R2; inhibition, % at 2 µM; 96,000 compounds, 0.21% hits; AID 640; recombinant LYP catalytic domain, DiFMUP fluorescence;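 active means inhibition at 2 µM at or above a set limit, the screen mean plus 3 SD, cut at about 24% in these data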
Large screens that a line does not name were inactive. A selection: hits, their analogues and other compounds. The true share with any hit is near 1.7%.

Cc1ccc(C2=[N+]([O-])C(C)(C)N(O)C2(C)C)cc1	Measles CPE 46 (no result: sEH inh, sEH activator, PTPN22 act, LYP inh 2)
COc1ccc(-c2nc(NC(=O)c3n[nH]c(=O)c4ccccc34)sc2C)cc1	none (no result: sEH inh, sEH activator, PTPN22 act, LYP inh 2)
COc1ccc(OC)c(CN2C(=O)c3ccccc3C2C(=O)NCc2cccnc2)c1 (stereo unspecified)	none (no result: sEH inh, sEH activator, PTPN22 act, LYP inh 2)
NC(=O)c1sc2nc3c(c(-c4cccs4)c2c1N)CCCCC3	Measles CPE 61
C=CCn1c(=O)c2ccccc2n2c(SCC(=O)c3ccccc3)nnc12	none (no result: sEH inh, sEH activator)
O=C(CS(=O)(=O)c1ccccc1)Nc1ccc(Br)cn1	none (no result: sEH inh, sEH activator, PTPN22 act, LYP inh 2)
O=C(Nc1nc2nccc(-c3ccccc3)n2n1)C(Cl)(Cl)Cl	none (no result: sEH inh, sEH activator, PTPN22 act, LYP inh 2)
O=C(c1ccc2snnc2c1)N1CCN(c2ccccc2)CC1	none
C/C(CCN1CCc2nc(-c3ccccc3)c(-c3ccccc3)cc2C1)=N\O[C@@H](C)c1cc(-c2c(C)cc(C)cc2C)no1	none (no result: sEH inh, sEH activator, PTPN22 act, LYP inh 2)
Cc1cc(C)nc(SCC(=O)Nc2ccc(Br)cn2)n1	Measles CPE 18
COC(=O)c1ccc(CSc2nnc(-c3c[nH]c4ccccc34)n2-c2ccccc2)cc1	Measles CPE 54 (no result: sEH inh, sEH activator, PTPN22 act, LYP inh 2)
COc1ccc(OC)c(NS(=O)(=O)c2ccc(Cl)nc2)c1	Measles CPE 31.5 (no result: sEH inh, sEH activator, PTPN22 act, LYP inh 2)
CCOC(=O)Cc1csc(NC(=S)NC(=O)c2cccc([N+](=O)[O-])c2)n1	none (no result: sEH inh, sEH activator, PTPN22 act, LYP inh 2)
COc1ccc(OC)c(NC(=S)NN2CCN(C)CC2)c1	none
O=C(NCc1ccco1)c1cc(-c2cccs2)nc2ccccc12	Measles CPE 58.5 (no result: sEH inh, sEH activator, PTPN22 act, LYP inh 2)
CCSC(=O)N(CC)CC(=O)Nc1c(CC)cccc1CC	Measles CPE 32
Clc1ccc(SCc2cn3ccsc3n2)cc1	Measles CPE 57
O=C(N/N=C/c1ccccc1)c1ccc(N2CCOCC2)c([N+](=O)[O-])c1	Measles CPE 20.2 (no result: sEH inh, sEH activator, PTPN22 act, LYP inh 2)
Cc1ccc(CNC(=O)c2cn(C3CCCC3)c(=O)c3c2c2ccccc2n3C)o1	none
Cc1nn(CC(=O)Nc2cc(S(=O)(=O)N(C)C)ccc2Cl)c(C)c1[N+](=O)[O-]	Measles CPE 41 (no result: sEH inh, sEH activator, PTPN22 act, LYP inh 2)
O=C(O)CC(NC(=O)c1sc2ccccc2c1Cl)c1ccc(F)cc1 (stereo unspecified)	none (no result: sEH inh, sEH activator, PTPN22 act, LYP inh 2)
O=c1c2ccccc2nc(-c2ccccc2)n1CCCN1CCOCC1	Measles CPE 25.5
CCN1CCN(C(=O)C2(NC(=O)Nc3ccccc3Cl)CCCCC2)CC1	Measles CPE 48.9
Cc1oc(C(C)(C)C)cc1C(=O)N1CCCC1C(=O)O (stereo unspecified)	Measles CPE 26
CCCc1cc(=O)[nH]c(SCC(=O)c2cc(C)n(C(C)COC)c2C)n1 (stereo unspecified)	Measles CPE 45.4
O=C1NC(c2ccccc2)=NC1(NS(=O)(=O)c1ccc(Cl)cc1)C(F)(F)F (stereo unspecified)	none (no result: sEH inh, sEH activator, PTPN22 act, LYP inh 2)
COc1ccc(CCNC(=O)CSc2nnc(NC(C)=O)s2)cc1OC	none (no result: sEH inh, sEH activator, PTPN22 act, LYP inh 2)
Cc1noc(NS(=O)(=O)c2ccc(NC(=O)C34CC5CC(C3)CC(n3cnc(Br)n3)(C5)C4)cc2)c1C	none (no result: sEH inh, sEH activator, PTPN22 act, LYP inh 2)
COc1cc2c(c(OC)c1)C(c1ccncc1)CC(=O)N2 (stereo unspecified)	none (no result: sEH inh, sEH activator, PTPN22 act, LYP inh 2)
CC(C)NC(=O)[C@@H]1C[C@@]1(C)[C@@H](NC(=O)OCc1ccccc1)c1ccccc1	none (no result: sEH inh, sEH activator, PTPN22 act, LYP inh 2)
Cc1ccc(CNC(=O)CSc2c3c(nc4cc(Cl)ccc24)CCCC3)o1	none
Cc1c(NC(=O)COC(=O)C(c2ccc(Cl)cc2)C(C)C)c(=O)n(-c2ccccc2)n1C (stereo unspecified)	none
Cc1cccc(C)c1C(OCCN(C)C)C1CCCCC1 (stereo unspecified)	none (no result: sEH inh, sEH activator, PTPN22 act, LYP inh 2)
Cc1cc(OCC(=O)N2CCCC2)cc(C)c1Cl	none
CCN(CC)C1=CC2=CC(=C(C#N)C#N)CCC2CC1 (stereo unspecified)	Measles CPE 38.9 (no result: sEH inh, sEH activator, PTPN22 act, LYP inh 2)
CCN(CC(=O)NC(=O)NC1CCCCC1)Cc1nc2ccccc2c(=O)[nH]1	LYP inh 2 25
CC1(C)C(c2ccccc2)=[N+]([O-])C2(CCCCC2=O)N1O (stereo unspecified)	none
COc1ccc(OCCSc2nnc3sc4ccccc4n23)cc1	Measles CPE 47.3
CCCSC(=O)N(CC)CC(=O)Nc1c(CC)cccc1CC	none
CCNC(=S)SCCOc1ccc(C)cc1	none (no result: sEH inh, sEH activator, PTPN22 act, LYP inh 2)
C=CCC1CCCC(=O)N2CC[C@H](O)C12 (stereo partly specified)	none (no result: sEH inh, sEH activator, PTPN22 act, LYP inh 2)
C=CCn1c(=O)c2ccccc2n2c(SCc3cc(=O)n4ccsc4n3)nnc12	Measles CPE 66.4
Cc1cc(SCC(=O)N/N=C/c2ccc(O)c(O)c2O)c(C)cc1Br	LYP inh 2 57
COc1ccc(CN2C(=O)c3ccccc3C2C(=O)NCc2cccnc2)c(OC)c1 (stereo unspecified)	Measles CPE 33
Cc1ccc(C(=O)n2nc(-c3ccco3)nc2N)cc1	LYP inh 2 29
COCCN(CCOC)c1nc(S(=O)(=O)c2ccc(C)cc2)c(Cl)s1	Measles CPE 28
CCCNS(=O)(=O)c1ccc(OCC(=O)OC)cc1	Measles CPE 39
Cc1ccc(NC(=O)CSCC(N)=O)cc1C	Measles CPE 40
O=C(CN1C(=O)CSC1=O)Nc1ccc(C(=O)O)cc1	Measles CPE 102 (no result: sEH inh, sEH activator)
COc1ccc(N2C(=O)CC(NCc3ccncc3)C2=O)cc1 (stereo unspecified)	Measles CPE 45
Cc1nn(-c2ccc(F)cc2)c(Cl)c1/C=C(\CCC(=O)O)c1nc2ccccc2s1	Measles CPE 32 (no result: sEH inh, sEH activator)
CC(=O)C1=C(O)C(=O)N(CCc2c[nH]c3ccccc23)C1c1cccc(O)c1 (stereo unspecified)	Measles CPE 24.8
CC(=O)Nc1sc(C)c(C)c1C(=O)OC1CCOC1=O (stereo unspecified)	Measles CPE 37 (no result: sEH inh, sEH activator)
CC12CCC(C(=O)NCc3ccccc3)(OC1=O)C2(C)C (stereo unspecified)	none
Cc1nc(C)c(CCNC(=O)c2ccccc2Br)s1	none (no result: sEH inh, sEH activator, PTPN22 act, LYP inh 2)
Cc1ccccc1NC(=O)c1ccc(CN(c2ccccc2)S(=O)(=O)c2ccccc2)cc1	none (no result: sEH inh, sEH activator, PTPN22 act, LYP inh 2)
CCC1=NN2C(=N)/C(=C/c3c(C)nn(-c4ccccc4)c3Cl)C(=O)N=C2S1	Measles CPE 71 (no result: sEH inh, sEH activator, PTPN22 act, LYP inh 2)
COC(=O)c1c(O)cc(C(C)(C)C)n(-c2ccc(F)cc2)c1=O	none (no result: sEH inh, sEH activator, PTPN22 act, LYP inh 2)
Cc1ccc2c(Cl)cc(Cl)c(OCC(=O)NC(=O)NCc3ccco3)c2n1	none
COc1ccc(N2CCN(C(=O)CN(c3ccccc3)S(C)(=O)=O)CC2)cc1	none
N#CC1=C(N)OC2=C(C(=O)CCC2)C1c1ccccc1 (stereo unspecified)	Measles CPE 33.8
O=C(NCCCN1CCN(CCCNC(=O)c2cc([N+](=O)[O-])ccc2Cl)CC1)c1cc([N+](=O)[O-])ccc1Cl	none (no result: sEH inh, sEH activator, PTPN22 act, LYP inh 2)
CC1Cc2ccccc2N1CC(=O)NCc1ccc2c(c1)OCO2 (stereo unspecified)	none (no result: sEH inh, sEH activator, PTPN22 act, LYP inh 2)
N#Cc1c(N)nc2c(c1-c1ccncc1)CCCCC2	none
O=C(O)[C@@H]1CCCC[C@@H]1C(=O)N1CCc2ccccc2C1CN1C(=O)c2ccccc2C1=O (stereo partly specified)	Measles CPE 63.7 (no result: sEH inh, sEH activator)
CC(C)c1ccc(NC(=O)CSc2ncccc2C(=O)Oc2cccc([N+](=O)[O-])c2)cc1	none (no result: sEH inh, sEH activator, PTPN22 act, LYP inh 2)
Cc1ccc(S(=O)(=O)NCCNC(=O)N2CCOCC2)cc1	none
COc1ccc(/C=N\NC(=O)c2cc(O)c(O)c(O)c2)cc1CN1CCN(c2ccc(F)cc2)CC1	none (no result: sEH inh, sEH activator, PTPN22 act, LYP inh 2)
Cc1cc(C)c(S(=O)(=O)N(CC(=O)N2CCOCC2)C2CCCCC2)c(C)c1	none
CCN(CC)S(=O)(=O)c1cccc(-c2nnc(SC(C)C(=O)NCCC3=CCCCC3)o2)c1 (stereo unspecified)	sEH inh 84.6
Clc1ccc2nc(N3CCNCC3)nc(-c3ccccc3)c2c1	none
